The results in this text go back to PubChem BioAssay AID651784 (National Center for Advancing Translational Sciences (NCATS), 2012).

Inconclusive results are not listed. Activity calls are given as the source filed them. Calls come from the whole dose curve; as a rule, active = well fitted inhibition curve with a large enough effect; inconclusive = small, poorly fitted or top-dose-only effect; inactive = no such curve, though single readings can be large or run the other way.
Potency is the fitted concentration of half-maximal effect.

A short description of this test: Acumen qHTS Assay for Inhibitors of the mTORC1 Signaling Pathway in MEF (Tsc2-/-, p53-/-) Cells: Hit Validation.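 For activity change, negative = inhibition: cells exposed to compound for 24 hours; plate controls were DMSO for no effect and 7.5 nM rapamycin control for full effect.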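 Note: phospho-rpS6 Ser235/236 immunofluorescence normalized to propidium iodide cell count; nearly all actives have a fitted effect of over 65% in size.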 The following applies: Acumen imaging; activity change, negative = inhibition: at 37.3 µM (top of the series). For orientation: Quantitative high-throughput screening tests each substance at several concentrations.
Consider `COc1ccc2nc(NC(=O)c3nc(S(=O)(=O)Cc4ccccc4F)ncc3Cl)sc2c1`, for which the activity change, negative = inhibition was -106%.

`O=C(CS(=O)(=O)c1cccc2nsnc12)NCc1ccc(Cl)cc1`: the activity change, negative = inhibition came to 10.4%.

Consider `COc1ccc(C)cc1NC(=O)CCNS(=O)(=O)c1cccc2nonc12`, for which the activity change, negative = inhibition is 5.15%.

In the case of `Cc1ccccc1NC(=O)c1sc2nc3c(cc2c1N)CCCC3`, the activity change, negative = inhibition was -21.3%.

Regarding `Cn1ccc2c(OCC(=O)Nc3ccc(OC(F)(F)F)cc3)cccc2c1=O`, the Potency is 16.5 µM (active).

For the molecule `Cc1ccccc1CN1C(=O)C(O)(CC(=O)c2cccc(Br)c2)c2ccccc21` (stereo not drawn), the activity change, negative = inhibition is -20%.

As for `Cc1nn(C(C)C(=O)NC2CCCCC2)c(=O)c2c1sc1ccccc12` (stereo not drawn), the activity change, negative = inhibition was -2.94%.

For the molecule `Cc1ccc2[nH]c(=O)c3cc(C(=O)NCCCN4CCC(C)CC4)sc3c2c1`, the Potency was 13.1 µM (active).

Take `CCOc1cc(C2CC(=O)Nc3cc4c(cc32)OCCO4)ccc1O` (stereo not drawn): the activity change, negative = inhibition amounted to 3.9%.

Take `COC(=O)c1c(C)oc2ccc(N(C(=O)c3ccncc3)S(=O)(=O)c3ccc(OC)cc3)cc12`: the Potency is 1.85 µM (active).

Consider `CCS(=O)(=O)c1ncc(Cl)c(C(=O)Nc2ccc(S(=O)(=O)N(C)c3ccccc3)cc2)n1`, for which the Potency is 1.47 µM (active).

Regarding `COc1ccc(CCNC(=O)c2ccc3c(c2)N(Cc2ccccc2)CCS3)cc1OC`, the Potency is 5.21 µM (active).

As to `CCOc1ccc(NC(=O)c2sc3nc4c(cc3c2N)CCCCCC4)cc1`, the Potency is 9.27 µM (active).

Turning to `CCCCS(=O)(=O)c1oc(-c2ccc(F)cc2)nc1S(=O)(=O)c1ccccc1`, the activity change, negative = inhibition was -151%.

In the case of `COc1ccc(-c2nc(S(=O)(=O)c3ccc(Cl)cc3)c(N3CCCCCC3)o2)cc1`, the activity change, negative = inhibition stood at 2.12%.

For the molecule `CCC1CN(C(=O)NCc2ccc(F)cc2)c2cc(C)ccc2O1` (stereo not drawn), the activity change, negative = inhibition came to 0.784%.

On to `COc1ccc(OCC(O)Cn2c(=N)n(CCN3CCCCC3)c3ccccc32)cc1` (stereo not drawn), for which the Potency is 16.5 µM (active).

Consider `CCCS(=O)(=O)c1c(S(=O)(=O)CCC)c2cc(C(C)(C)C)ccn2c1C(=O)c1ccc(OC)c(OC)c1`, for which the activity change, negative = inhibition is -5.67%.

As to `O=C(CCS(=O)(=O)c1nc(-c2cccs2)cc(C(F)(F)F)n1)Nc1cccc(O)c1`, the activity change, negative = inhibition was -112%.

Consider `COc1cc(NC(=O)CSc2ccc(-c3ccccn3)nn2)cc(OC)c1`, for which the activity change, negative = inhibition was -6.23%.

As for `CCS(=O)(=O)c1ncc(Cl)c(C(=O)NCc2ccccc2)n1`, the Potency is 6.56 µM (active).

As for `CCCN1C(=O)C(Cc2nc3ccccc3c(=O)n2CC)c2ccccc21` (stereo not drawn), the activity change, negative = inhibition was -1.87%.

For `Cc1ccccc1NC(=O)Cn1cc(C(=O)c2cccs2)c2ccccc21`, the activity change, negative = inhibition was 1.72%.

In the case of `Cc1ccc(Nc2nc(C(N)=O)c(NC(=O)c3ccccc3Br)s2)cc1`, the Potency was 5.85 µM (active).

Regarding `Cc1ccc(C)c(Cn2c3ccccc3c3cnn(CC(=O)NC(C)CCc4ccccc4)c(=O)c32)c1` (stereo not drawn), the Potency was 7.36 µM (active).

Consider `CCOc1ccccc1NC(=O)N(Cc1ccc(F)cc1)C1CCN(CC)CC1`, for which the activity change, negative = inhibition was -15.8%.

With `Cc1ccc2nc(-c3cccc(NC(=O)c4cccc5ccccc45)c3)oc2c1`, the activity change, negative = inhibition is -72.4%.

With `Cc1ccc2c(c1)C(=O)C(=O)N2Cc1ccc(OC(C)C)cc1`, the Potency is 0.0736 µM (active).

With `CCCCN(C)CC(O)Cn1cc(/C=C/C(=O)c2ccc(C)cc2)c2ccccc21` (stereo not drawn), the Potency is 13.1 µM (active).

On to `CN1CCC(Nc2ncc3ncnc(Nc4ccc(F)c(Cl)c4)c3n2)CC1`, for which the activity change, negative = inhibition was -95%.

For the molecule `COc1ccc(-c2nnc(SCC(=O)NCc3ccccc3)nc2-c2ccc(OC)c(OC)c2)cc1OC`, the Potency was 18.5 µM (active).

For `COc1ccc(N2CCN(C(=O)C3CCN(Cc4nc(-c5ccc(Cl)cc5)oc4C)CC3)CC2)cc1`, the activity change, negative = inhibition was -10.9%.

In the case of `O=c1oc2ccccc2cc1-c1cn2cc(Cc3ccccc3F)sc2n1`, the Potency was 16.5 µM (active).

Take `COc1cc(Nc2nc(SCC(=O)c3ccc(Cl)c(Cl)c3)nc3ccccc23)cc(OC)c1`: the activity change, negative = inhibition is -51.7%.

Take `Cc1cccc(OCC(=O)Nc2ccc(-c3nc4cc(C)ccc4o3)c(O)c2)c1`: the Potency was 6.56 µM (active).

As for `COc1cc(Cl)c(C)cc1Nc1c2c(nc3ccccc13)CCC2`, the Potency was 0.927 µM (active).

On to `COc1ccccc1C(=O)Nc1ccc2nc(N3CCC(C)CC3)cc(C)c2c1`, for which the activity change, negative = inhibition was -19.9%.

Regarding `COc1ccc(N(C)C(=O)c2cc(S(=O)(=O)N3CCc4ccccc43)cn2C)c(OC)c1`, the activity change, negative = inhibition was determined as 18.7%.
